# Sampled rows, rich in hits. Any-hit rate of the full collection: about 2.7%.
# PAX8 reporter – inhibitors of PAX8 transcriptional activity in RMG-I cells; RMG-I TPO-luciferase reporter, SteadyGlo, 24 h; 360,000 tested, 1.2% active; inhibition, % at 12.6 µM;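 active = mean replicate inhibition at least 60% with every replicate also reaching 60%; inconclusive = only one of the two criteria is met; inactive = mean below 60% and not all replicates reaching 60%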;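 note: luciferase light reporting Pax8 driven TPO promoter activity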
# PGC1a acetyl inh – modulators of PGC1a acetylation; AID 651687; 350,000 tested, 0.17% active; U2OS PGC1a acetylation, AlphaScreen anti-acetyl-lysine; with virally co-expressed GCN5 acetyltransferase; inhibition, % at 15.6 µM;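 active = every replicate shows inhibition of at least 40%; inconclusive = mean inhibition at least 40% but some replicate below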
# EWS-Fli inh – EWS/Fli transcriptional activity inhibition. A673 NR0B1-luciferase reporter, viability-normalised. inhibition, % at 12.6 µM. 350,000 tested, 0.67% active. AID 651661;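 active = mean inhibition of at least 50% after viability correction, with every replicate also passing that limit; inconclusive = mean reaches 50% but only one of two replicates passes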;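 note: firefly luciferase signal divided by Alamar Blue viability fluorescence both relative to DMSO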
# Env fusion inh – HIV envelope-mediated fusion inhibition | 360,000 tested, 1.1% active | inhibition, % at 12.3 µM | HeLa-JRFL Env/CEM21 cell fusion, luciferase;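 active = mean replicate inhibition score of at least 50 and every replicate individually at or above 50; inconclusive = only one of the two criteria met; inactive = mean below 50 and not all replicates reaching 50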
# INS-1E GSIS act – GLuc luminescence reporter in INS-1E cells, primary screen for activators of glucose-dependent secretion of insulin; INS-1E GLuc reporter insulin secretion, 2-3 h; activation, % at 16.6 µM; 370,000 tested, 0.61% active; AID 743287;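 active = lowest replicate activation of at least 40%, so every replicate reaches that level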
# F508del corr – correctors of CFTR F508del function in bronchial epithelial cells | CFBE cells, YFP halide quenching; stimulated with forskolin plus potentiator P3; % fluorescence drop versus neutral controls | 350,000 tested, 0.36% active | activity (quench increase), % at 7.58 µM;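 active = mean added fluorescence quench of at least 8% versus neutral control, with both replicates also reaching 8%; inconclusive = only one of the mean or replicate conditions met; inactive = mean below 8% and not both replicates reaching 8%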;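 note: cells transiently co-express mutant CFTR-F508del with the halide-sensitive YFP; corrector assay measuring rescue of mutant channel to the surface after 24 h compound exposure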
# Hits are given with their value; n = inactive; u = inconclusive; x = no result shown; ! = a repeat was not active; [ ] = dose if it differs, or a comment.
SMILES,PAX8 reporter,PGC1a acetyl inh,EWS-Fli inh,Env fusion inh,INS-1E GSIS act,F508del corr
Cc1nn2cc(-c3cccc(Cl)c3)cnc2c1Br,n,n,n,n,n,9.5
C[C@H]1CN([C@@H](C)CO)S(=O)(=O)c2ccc(C#Cc3ccccc3F)cc2O[C@@H]1CN(C)C(=O)Cc1ccccc1,n,n,n,n,n,n
Cc1nn(Cc2cccc(C(=O)Nc3ccn(Cc4c(F)c(F)cc(F)c4F)n3)c2)c(C)c1[N+](=O)[O-],x,n,x,56.3,n,x
CC(=O)Oc1ccccc1C(=O)Nc1ccccc1,n,x,n,n,n,n
COC(=O)C1=C(C)N(Cc2ccc(Cl)cc2)C(=S)NC1c1cccc(F)c1 (stereo unspecified),n,x,n,n,x,n
O=C(c1ccncc1)N1CC(=O)N2[C@H](CO)[C@H](c3ccc(-c4ccccc4F)cc3)[C@H]2C1,n,n,n,x,n,n
C[C@@H]1CCCCO[C@H](CN(C)S(=O)(=O)c2ccccc2)[C@H](C)CN([C@@H](C)CO)C(=O)c2cc(NC(=O)Nc3ccc(C(F)(F)F)cc3)ccc2O1,64,n,n,n,n,n
O=C(C[C@H]1C=C[C@@H](NC(=O)Nc2ccccc2F)[C@@H](CO)O1)NCc1ccc(-c2ccccc2)cc1,x,n,n,84[16.7 µM],n,n
COC(=O)c1cc2ccccc2c(-c2c(OC)c(C(=O)OC)cc3ccccc23)c1OC,n,n,x,n,x,x
C[C@@H]1CN([C@H](C)CO)C(=O)c2cc(NS(=O)(=O)c3ccc(Cl)cc3)ccc2O[C@@H](C)CCCCO[C@@H]1CN(C)S(=O)(=O)c1ccccc1,n,n,n,n,n,n
CC(C)c1cn(CC[C@@H]2CC[C@H](NS(=O)(=O)c3ccccc3)[C@@H](CO)O2)nn1,n,n,n,n,n,n
COCCNc1nc(Oc2ccc(C(N)=O)cc2)c2sccc2n1,n,x,n,n,92,n
O=C(CN(Cc1ccccc1)S(=O)(=O)c1ccc(F)cc1)NCc1ccccn1,n,x,n,n,n,n
COC(=O)[C@@H]1[C@@H](CO)[C@@H]2Cn3c(ccc(-c4ccccc4F)c3=O)[C@@H]2N1C(=O)c1ccccn1,x,x,n,x,n,x
COc1ccc([Si](C)(C)[C@@H]2[C@@H](CCO)O[C@]3(C(=O)N(Cc4ccc(N5CCOC5=O)cc4)c4ccccc43)[C@H]2C)cc1,97,n,n,57[16.7 µM],x,n
CC1(C)N=C(N)N=C(N)N1CCCCc1ccccc1,73,n,n,75,n,n
COc1ccc(-c2cc(C(=O)OCC(=O)NC3CC3)c3ccccc3n2)cc1,n,n,n,x,n,n
O=C(NC1CCCCC1)N1C[C@@H]2N[C@H](C1)C2c1ccc(-c2ccc(F)cc2)cc1 (stereo partly specified),105!,n,n,x,n,n
CC(=O)N1Cc2cc(C(=O)NCC(F)(F)F)nc(-c3cccc(-c4cccnc4)c3)c2[C@@H]1CCO,n,n,59,n,n,8.9!
C[C@H](CO)N1C[C@H](C)[C@@H](CN(C)Cc2ccccc2)OCCCC[C@H](C)Oc2ccc(NS(=O)(=O)c3ccc(F)cc3)cc2C1=O,n,n,n,n,n,n
Cc1ccc(/C=N/NC(=O)c2n[nH]c3c2CCCC3)cc1,u,n,n,n,n,n
C[C@H](CO)N1C[C@H](C)[C@@H](CN(C)C(=O)C2CC2)OCc2ccccc2-c2c(n(C)c3ccccc23)C1=O,n,n,n,n,n,n
COCC(=O)Nc1ccc2c(c1)OC[C@@H](C)N(C(=O)c1ccncc1)C[C@H](C)[C@@H](OC)CN(C)C2=O,x,n,n,n,n,n
C[C@@H]1CN([C@H](C)CO)C(=O)c2ccccc2-c2ccccc2CO[C@H]1CN(C)S(=O)(=O)c1ccccc1,x,n,n,x,n,n
CCCCCCCCN1C(=O)[C@H](CC(=O)NCCC(C)C)C[C@@]2(C(=O)OCC)CCCC=C12,n,x,n,61,n,n
SMILES,PAX8 reporter,PGC1a acetyl inh,EWS-Fli inh,Env fusion inh,INS-1E GSIS act,F508del corr
C[C@H](CO)N1C[C@H](C)[C@H](CN(C)C(=O)c2cnccn2)Oc2ncc(-c3cccc(F)c3)cc2C1=O,n,n,n,n,n,x
CC(=O)N[C@@H]1CC[C@H](CC(=O)NCC2CCCCC2)O[C@H]1CO,n,n,n,n,n,n
CN(Cc1ccccc1)C(=S)NC(=O)c1ccc(-c2ccccc2)cc1,n,n,x,n,40,x
C[C@@H]1CN([C@@H](C)CO)C(=O)Cc2cc(NS(=O)(=O)c3cn(C)cn3)ccc2O[C@H]1CN(C)C(=O)Nc1ccc(C(F)(F)F)cc1,x,n,n,n,n,n
O=C(Nc1nncs1)C1c2ccccc2Oc2ccccc21,x,x,x,59.3,n,x
O=C(Nc1ccccc1F)N1[C@H](CO)[C@@H]2c3ccccc3NC[C@@H]21,n,n,n,x,n,n
CC(OC(=O)C1COc2ccccc2O1)C(=O)c1ccccc1 (stereo unspecified),n,n,n,n,48,n
CCc1cccc2c(C(=O)CN3C(=O)C(=O)N(C4CCCC4)C3=O)c[nH]c12,n,n,n,n,n,n
CCCCCCCCOC(=O)C1=C(C)Nc2nnnn2C1c1cccs1 (stereo unspecified),x,n,x,n,43,x
CN(C)c1ccc(CC(=O)N2CCCCC2c2cc(C(=O)Nc3ccccc3Cl)no2)cc1 (stereo unspecified),n,n,n,n,45,n
COc1ccc(-c2ccc(C3[C@@H]4CN(C(=O)Nc5cccc(F)c5)C[C@H]3N4)cc2)cc1 (stereo partly specified),100!,n,n,x,n,n
Cc1nc2ncccn2c1-c1csc(Nc2ccccc2)n1,n,x,n,n,x,x
CCC(C)N(C(=O)CSc1nnc(-c2ccco2)n1C)C1CCS(=O)(=O)C1 (stereo unspecified),n,x,n,n,n,n
CC(C)C[C@@]12C(=O)N(c3cccc(Cl)c3)C(=O)N1[C@H](c1ccc(Cl)cc1)[C@@H]1C(=O)N(C3CCCCC3)C(=O)[C@@H]12,n,x,n,67,n,n
C[C@H]1CN([C@@H](C)CO)C(=O)c2cc(-c3ccc(C#N)cc3)cnc2O[C@H]1CN(C)C(=O)CN(C)C,x,n,n,n,n,n
O=C(C[C@@H]1C=C[C@H](NC(=O)c2ccc(F)cc2)[C@@H](CO)O1)NCCc1ccncc1,n,n,n,n,n,n
O=c1oc2ccccc2cc1-c1nc2c(s1)CCCC2,x,n,60,x,n,n
CCOC(=O)N1CCN(Cc2cc(Cl)c3cccnc3c2O)CC1,78,x,n,n,n,n
C[C@@H]1CCCCO[C@@H](CN(C)C(=O)c2ccncc2)[C@H](C)CN([C@H](C)CO)C(=O)c2cc(NS(=O)(=O)c3ccc(F)cc3)ccc2O1,n,n,n,n,n,n
COc1ccccc1N1CCN(/N=C/C=C\c2ccccc2[N+](=O)[O-])CC1,n,x,n,n,n,15
O=C(C[C@H]1CC[C@H](NC(=O)c2ccncc2)[C@H](CO)O1)NCc1ccncn1,n,n,x,x,n,n

# Screening data from PubChem BioAssay.
